Experimental data published in the supplement of paper PMC12819154, “High-throughput peptide-centric local stability assay extends protein–ligand identification to membrane proteins, tissues and bacteria” (Nature Structural & Molecular Biology, 2025).

compound: Nc1ncnc2c1ncn2[C@@H]1O[C@H](COP(=O)(O)OP(=O)(O)OP(=O)(O)O)[C@@H](O)[C@H]1O [adenosine 5'-triphosphate]; assay: log2 fold change of tryptic peptide abundance, ligand vs vehicle (limited proteolysis) (log2 ratio); higher = more trypsin-susceptible (destabilized); conditions: ligand concentration: 5 mM; sample: E. coli desalted lysate; replicate design: treated before aliquoting
Experimental: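 HT-PELSA: desalted E. coli K-12 BW25113 lysate (with 12 mM MgCl2) incubated with 5 mM ATP (pH 7) or water for 30 min at 25 C, then a 4 min trypsin pulse at 22 C. Peptides were quantified by DIA-MS (4 replicates). Value is the peptide log2 fold change (treated/control); negative = stabilized. Scale: negative = ligand-stabilized region.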
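Further: lysate desalted by size exclusion to strip endogenous ATP, peptide intensities built from DIA-NN precursor signals, and peptides missing any value discarded before comparison.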

Target | log2 fold change
UniProt P76257 (peptide sequence: GQPLVVEAGTGTGK, peptide start residue: 38) | -0.82
UniProt P02925 (peptide sequence: IAGDYIAKK, peptide start residue: 136) | 1.27
UniProt P00509 (peptide sequence: VWVSNPSWPNHK, peptide start residue: 123) | -1.24
UniProt P0AAG8 (peptide sequence: TQIGSLSGGNQQK, peptide start residue: 402) | 0.32
UniProt P21693 (peptide sequence: ELADQVAGELRR, peptide start residue: 82) | -1.53
UniProt P23305 (peptide sequence: DLGLAGASLR, peptide start residue: 115) | 0.488
UniProt P64624 (peptide sequence: QIVLNLYEK, peptide start residue: 192) | 0.361
UniProt P10907 (peptide sequence: ILELDGLLK, peptide start residue: 121) | -0.369
UniProt P75915 (peptide sequence: VLGSLYYR, peptide start residue: 10) | 0.747
UniProt P31129 (peptide sequence: SNMDVLTGLPGRR, peptide start residue: 129) | -1.39
UniProt P39400 (peptide sequence: VLGHEICGEIVGLGK, peptide start residue: 59) | -1.26
UniProt P10423 (peptide sequence: KSWHNVTGSTVIAAHEGK, peptide start residue: 90) | -0.451
UniProt P39160 (peptide sequence: TWQIAMDGSQKLPQR, peptide start residue: 366) | -0.725
UniProt P45523 (peptide sequence: GTLIDGKEFDNSYTR, peptide start residue: 173) | 0.527
UniProt P75728 (peptide sequence: LVIGADGANSQVR, peptide start residue: 160) | 0.798
UniProt P0CB39 (peptide sequence: QYYMNQQR, peptide start residue: 350) | -0.737
UniProt Q46925 (peptide sequence: SQFAEAQR, peptide start residue: 53) | -0.663
UniProt P22634 (peptide sequence: LVDSGAAIAR, peptide start residue: 224) | 0.312
UniProt P76506 (peptide sequence: SDPLEGFNR, peptide start residue: 29) | 0.294
UniProt P30844 (peptide sequence: NLVENAHR, peptide start residue: 260) | -1.02

Target | log2 fold change
UniProt P27126 (peptide sequence: IGMDNAWLGR, peptide start residue: 45) | -0.467
UniProt P0AG16 (peptide sequence: TFIMPGQQLR, peptide start residue: 334) | -0.26
UniProt P37765 (peptide sequence: EIESIIEAGRVSVDGK, peptide start residue: 19) | 0.997
UniProt P0ACP7 (peptide sequence: TRFVAEETR, peptide start residue: 25) | 1.38
UniProt P42632 (peptide sequence: IKALPTYR, peptide start residue: 593) | 0.596
UniProt P07023 (peptide sequence: KVEHWFGDYAQR, peptide start residue: 345) | 0.528
UniProt P37339 (peptide sequence: AFCDQNGIR, peptide start residue: 75) | 0.681
UniProt P37313 (peptide sequence: GTKDQIFNNPR, peptide start residue: 244) | 1.01
UniProt P77433 (peptide sequence: GEFLNNVAQALGRPLR, peptide start residue: 5) | 0.243
UniProt P0AEK2 (peptide sequence: ALSDDQRAGILAQVPAGR, peptide start residue: 191) | 0.83
UniProt P37689 (peptide sequence: LVAAIKSGK, peptide start residue: 383) | -2.15
UniProt P75767 (peptide sequence: VLSSLSSLGSR, peptide start residue: 24) | -1.19
UniProt P14294 (peptide sequence: VQTPVLGLVVR, peptide start residue: 198) | -0.642
UniProt P42630 (peptide sequence: ITAWKGQEELLSK, peptide start residue: 129) | 0.565
UniProt P00954 (peptide sequence: QHLELSR, peptide start residue: 152) | -0.982
UniProt P45541 (peptide sequence: TGMFTCGHQR, peptide start residue: 3) | -1.14
UniProt P00582 (peptide sequence: QLNIPRK, peptide start residue: 776) | -3.24
UniProt P22188 (peptide sequence: LWCVFGCGGDRDK, peptide start residue: 380) | -1.25
UniProt P46850 (peptide sequence: KDAEVIDEIPMAYK, peptide start residue: 368) | -0.573
UniProt P23836 (peptide sequence: VLVVEDNALLR, peptide start residue: 3) | 0.563
